Measured values as given in PubChem BioAssay (EPA / NIEHS).
The source made the active and inactive calls. The calls were made as follows: active = hit-call score of the fitted dose curve at least 0.9, where 1 is the maximum; inactive = score below 0.9.

How the values were obtained:
[1] = read-out: Macrophage colony-stimulating factor (MCSF), CSF1 (gene 1435); assay: BSK_CASM3C_MCSF: BioMAP Diversity Plus: CASM3C Assay for Macrophage colony-stimulating factor (MCSF) Biomarker Activity (AID 2283044); conditions: primary human coronary artery smooth muscle cells; actives raise or lower the signal;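 also: M-CSF protein amount quantified by ELISA after 24 h exposure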
[2] = read-out: Low-density lipoprotein receptor (LDLR), LDLR (gene 3949); assay: BSK_CASM3C_LDLR: BioMAP Diversity Plus: CASM3C Assay for Low-density lipoprotein receptor (LDLR) Biomarker Activity (AID 2283045); conditions: primary human coronary artery smooth muscle cells; actives raise or lower the signal;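 also: LDLR protein level on the cell surface quantified by ELISA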
[3] = read-out: Monocyte Chemoattractant Protein-1 (MCP1), CCL2 (gene 6347); assay: BSK_CASM3C_MCP1: BioMAP Diversity Plus: CASM3C Assay for Monocyte Chemoattractant Protein-1 (MCP1) Biomarker Activity (AID 2283046); conditions: primary human coronary artery smooth muscle cells; actives raise or lower the signal;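 also: MCP-1 level quantified by ELISA 24 h after dosing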
[4] = BSK_CASM3C_Proliferation: Cell Proliferation Assessment in the BioMAP Diversity Plus: CASM3C Assay (AID 2283047); conditions: primary human coronary artery smooth muscle cells;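 also: sulforhodamine B total protein stain as relative cell number at 560 nm; sub-confluent cells exposed 48 h before staining; fitted both ways against DMSO so gain or loss of cell number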
[5] = read-out: Monokine induced gamma interferon (MIG), CXCL9 (gene 4283); assay: BSK_CASM3C_MIG: BioMAP Diversity Plus: CASM3C Assay for Monokine induced gamma interferon (MIG) Biomarker Activity (AID 2283048); conditions: primary human coronary artery smooth muscle cells; actives raise or lower the signal;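 also: MIG protein level measured by ELISA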
[6] = read-out: serum amyloid A (SAA), SAA1 (gene 6288); assay: BSK_CASM3C_SAA: BioMAP Diversity Plus: CASM3C Assay for serum amyloid A (SAA) Biomarker Activity (AID 2283049); conditions: primary human coronary artery smooth muscle cells; actives raise or lower the signal;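 also: SAA protein level quantified by ELISA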
[7] = BSK_CASM3C_SRB: Viability Assessment in the BioMAP Diversity Plus: CASM3C Assay (AID 2283050); conditions: primary human coronary artery smooth muscle cells;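 also: total protein by SRB staining as cytotoxicity measure in parallel cultures; cells exposed to compound for 24 h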
[8] = read-out: Thrombomodulin, THBD (gene 7056); assay: BSK_CASM3C_Thrombomodulin: BioMAP Diversity Plus: CASM3C Assay for Thrombomodulin Biomarker Activity (AID 2283051); conditions: primary human coronary artery smooth muscle cells; actives raise or lower the signal;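 also: thrombomodulin protein level measured by ELISA 24 h after dosing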
[9] = read-out: Tissue Factor, F3 (gene 2152); assay: BSK_CASM3C_TissueFactor: BioMAP Diversity Plus: CASM3C Assay for Tissue Factor Biomarker Activity (AID 2283052); conditions: primary human coronary artery smooth muscle cells; actives raise or lower the signal;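 also: cell surface tissue factor protein level read by ELISA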
[10] = read-out: Urokinase-type plasminogen activator receptor (uPAR), PLAUR (gene 5329); assay: BSK_CASM3C_uPAR: BioMAP Diversity Plus: CASM3C Assay for Urokinase-type plasminogen activator receptor (uPAR) Biomarker Activity (AID 2283054); conditions: primary human coronary artery smooth muscle cells; actives raise or lower the signal;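 also: cell-surface uPAR protein level quantified by ELISA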
[11] = read-out: Vascular cell adhesion molecule 1 (VCAM1), VCAM1 (gene 7412); assay: BSK_CASM3C_VCAM1: BioMAP Diversity Plus: CASM3C Assay for Vascular cell adhesion molecule 1 (VCAM1) Biomarker Activity (AID 2283055); conditions: primary human coronary artery smooth muscle cells; actives raise or lower the signal;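 also: VCAM-1 protein level quantified by ELISA on the cells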
[12] = read-out: Collagen III, COL3A1 (gene 1281); assay: BSK_hDFCGF_CollagenIII: BioMAP Diversity Plus: hDFCGF Assay for Collagen III Biomarker Activity (AID 2283056); conditions: primary human foreskin fibroblasts; actives raise or lower the signal
Method in brief: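 ELISA readout of Collagen III in human dermal (foreskin) fibroblasts, taken 24 h post-treatment. Gain or loss relative to DMSO vehicle fitted in both directions.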

[13] = read-out: Epidermal growth factor receptor (EGFR), EGFR (gene 1956); assay: BSK_hDFCGF_EGFR: BioMAP Diversity Plus: hDFCGF Assay for Epidermal growth factor receptor (EGFR) Biomarker Activity (AID 2283057); conditions: primary human foreskin fibroblasts; actives raise or lower the signal
Method in brief: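 Dosing human primary skin fibroblasts, then measuring surface EGFR by ELISA at 24 h, gives the endpoint; gains and losses relative to DMSO were fitted in both directions.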

[14] = read-out: Interleukin-8 (IL8), CXCL8 (gene 3576); assay: BSK_hDFCGF_IL8: BioMAP Diversity Plus: hDFCGF Assay for Interleukin-8 (IL8) Biomarker Activity (AID 2283058); conditions: primary human foreskin fibroblasts; actives raise or lower the signal
Method in brief: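 IL-8 levels read by ELISA at 24 hours after dosing human skin fibroblast cultures. Parallel SRB staining assessed overt cytotoxicity, and gain or loss of signal was fitted against DMSO control.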

[15] = BSK_hDFCGF_Proliferation: Cell Proliferation Assessment in the BioMAP Diversity Plus: hDFCGF Assay (AID 2283059); conditions: primary human foreskin fibroblasts;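 also: curves fitted for both rise and fall of signal versus DMSO baseline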
Method in brief: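 Primary human foreskin fibroblasts, sub-confluent; […]; 10% TCA fix, 0.1% SRB stain, A560 total protein. Gain/loss fitted bidirectionally vs DMSO control.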

[16] = read-out: Macrophage colony-stimulating factor (MCSF), CSF1 (gene 1435); assay: BSK_hDFCGF_MCSF: BioMAP Diversity Plus: hDFCGF Assay for Macrophage colony-stimulating factor (MCSF) Biomarker Activity (AID 2283060); conditions: primary human foreskin fibroblasts; actives raise or lower the signal
Method in brief: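 M-CSF levels read by ELISA at 24 h post-dosing in human skin fibroblasts. Parallel cultures stained with SRB assessed cytotoxicity at the same time point; response fitted in both directions against the DMSO baseline.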

[17] = BSK_hDFCGF_SRB: Viability Assessment in the BioMAP Diversity Plus: hDFCGF Assay (AID 2283061); conditions: primary human foreskin fibroblasts;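 also: cells exposed to compound for 24 h before the read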
Method in brief: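 Viability was read as total protein: after 10% TCA fixation, wells were stained with 0.1% sulforhodamine B and read at 560 nm. Primary human foreskin fibroblasts were dosed for 24 h, with bidirectional fitting versus DMSO.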

[18] = read-out: TIMP metallopeptidase inhibitor 1 (TIMP1), TIMP1 (gene 7076); assay: BSK_hDFCGF_TIMP1: BioMAP Diversity Plus: hDFCGF Assay for TIMP metallopeptidase inhibitor 1 (TIMP1) Biomarker Activity (AID 2283062); conditions: primary human foreskin fibroblasts; actives raise or lower the signal
Method in brief: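 TIMP-1 measured by ELISA 24 h after chemical dosing of primary human skin fibroblasts, with gain or loss fitted relative to DMSO. Parallel SRB staining (560 nm) monitored overt cytotoxicity.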

[19] = read-out: Monokine induced gamma interferon (MIG), CXCL9 (gene 4283); assay: BSK_hDFCGF_MIG: BioMAP Diversity Plus: hDFCGF Assay for Monokine induced gamma interferon (MIG) Biomarker Activity (AID 2283063); conditions: primary human foreskin fibroblasts; actives raise or lower the signal
Method in brief: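 Human primary foreskin fibroblasts in the hDFCGF system, exposed to test chemical for 24 h; MIG measured by ELISA. Bidirectional curve fitting against DMSO negative control as activity baseline.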

[20] = read-out: Interferon-gamma inducible Protein 10 (IP10), CXCL10 (gene 3627); assay: BSK_hDFCGF_IP10: BioMAP Diversity Plus: hDFCGF Assay for Interferon-gamma inducible Protein 10 (IP10) Biomarker Activity (AID 2283053); conditions: primary human foreskin fibroblasts; actives raise or lower the signal
Method in brief: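 Cells: human dermal foreskin fibroblasts. Exposure: 24 h post-dosing. Detection: IP-10 ELISA, with values expressed against DMSO controls and fitted in both directions.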

Measured: AC50

C[C@]12C=CC3=C4CCC(=O)C=C4CC[C@H]3[C@@H]1CC[C@@H]2O
not listed: [20]
inactive: all other assays above

CC(C)N(Cc1ccccc1)C(=O)C(C)(C)C
not listed: [20]
inactive: all other assays above

Cc1ccc(N)cc1
not listed: [16]
inactive: all other assays above

CN(C)[C@@H]1C(=O)C(C(N)=O)=C(O)[C@@]2(O)C(=O)C3=C(O)c4c(O)cccc4[C@@](C)(O)[C@H]3C[C@@H]12
active: [15] 22.9 µM
not listed: [20]
inactive: all other assays above

CC(C)(OOC(C)(C)c1ccccc1)c1ccccc1
active: [4] 30.3 µM | [8] 32.1 µM | [9] 20 µM | [12] 12.8 µM | [14] 36.2 µM | [15] 14.9 µM | [17] 29.1 µM | [19] 20 µM
not listed: [20]
inactive: all other assays above

COC(=O)c1ccccc1N
not listed: [16]
inactive: all other assays above

N#CC(Br)(Br)C(N)=O
not listed: [20]
inactive: all other assays above

CCC12COCN1COC2
active: [4] 4.32 µM
not listed: [20]
inactive: all other assays above

[O-][Cl+]O
not listed: [20]
inactive: all other assays above

O=Cc1ccco1
not listed: [20]
inactive: all other assays above

CCCCCOC(=O)c1ccccc1C(=O)OCCCCC
active: [8] 15.6 µM | [12] 3.97 µM
not listed: [16]
inactive: all other assays above

CCC[CH2][Sn]([Cl])([CH2]CCC)[CH2]CCC
inactive: [13]
active: [1] 0.273 µM | [2] 0.226 µM | [3] 0.383 µM | [4] 0.148 µM | [5] 0.326 µM | [6] 0.148 µM | [7] 0.402 µM | [8] 3.97 µM | [9] 0.148 µM | [20] 0.259 µM | [10] 0.406 µM | [11] 0.148 µM | [12] 0.316 µM | [14] 0.287 µM | [15] 0.148 µM | [17] 0.148 µM | [18] 0.148 µM | [19] 0.369 µM

Cc1ccc([N+](=O)[O-])cc1
not listed: [20]
inactive: all other assays above

Nc1ccc(Cc2ccc(N)cc2)cc1
not listed: [20]
inactive: all other assays above

Cc1ccc(N)c(N)c1
active: [8] 13.7 µM | [20] 3.97 µM | [11] 8.46 µM | [12] 6.88 µM | [15] 14.7 µM | [19] 3.65 µM
not listed: [16]
inactive: all other assays above

CC(O)CCO (stereo unspecified)
not listed: [16]
inactive: all other assays above

Cc1cccc(N)c1N
active: [1] 3.73 µM | [8] 9.78 µM | [11] 13.8 µM
not listed: [16]
inactive: all other assays above

OCCOCCO
not listed: [16]
inactive: all other assays above

CCCCCCCCOC(=O)c1ccc(C(=O)OCCCCCCCC)c(C(=O)OCCCCCCCC)c1
not listed: [16]
inactive: all other assays above

O=C(Nc1ccccc1)c1ccccc1I
not listed: [16]
inactive: all other assays above

c1ccc(NNc2ccccc2)cc1
active: [8] 15.9 µM
not listed: [20]
inactive: all other assays above

c1ccc(C2CO2)cc1 (stereo unspecified)
not listed: [20]
inactive: all other assays above

CCN(CC)N=O
not listed: [20]
inactive: all other assays above

[Cl-].[Cl-].[Hg+2]
inactive: [13]
active: [1] 26.5 µM | [2] 34.8 µM | [3] 33.5 µM | [4] 29.3 µM | [5] 33.9 µM | [6] 30.6 µM | [7] 36.6 µM | [8] 5.21 µM | [9] 32.6 µM | [20] 11.5 µM | [10] 34.4 µM | [11] 26.5 µM | [12] 11.6 µM | [14] 13.6 µM | [15] 4.83 µM | [17] 12.1 µM | [18] 13.5 µM | [19] 8.14 µM

C=CCc1ccc2c(c1)OCO2
not listed: [20]
inactive: all other assays above

Cn1cc(-c2ccccc2)c(=O)c(-c2cccc(C(F)(F)F)c2)c1
active: [10] 5.18 µM
not listed: [16]
inactive: all other assays above

CN(C)c1ccc(C(=O)c2ccc(N(C)C)cc2)cc1
active: [4] 2 µM | [15] 1.56 µM
not listed: [16]
inactive: all other assays above

Clc1ccc(C(c2ccc(Cl)cc2)C(Cl)(Cl)Cl)cc1
inactive: [5] | [13]
active: [1] 14.7 µM | [2] 32.1 µM | [3] 36.9 µM | [4] 29.1 µM | [6] 33.3 µM | [7] 27.7 µM | [8] 6.95 µM | [9] 33.2 µM | [20] 14.1 µM | [10] 20 µM | [11] 20 µM | [14] 27.3 µM | [15] 5.38 µM | [17] 10.6 µM | [18] 13 µM | [19] 15.8 µM
